IL-1B inflam inh = inflammasome signaling inhibition, IL-1 beta readout; AID 743279; THP-1 LPS/ATP IL-1B secretion, AlphaLISA, 16 h; hits give low values; hit rate 4.7% among 360,000; activity change, % at 57.5 µM; in the data active = activity change below about -50%; inconclusive = mostly about -30% to -49%
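Secreted IL-1B measured by AlphaLISA bead assay after 16 h compound exposure of THP-1 cells; compounds (final up to 57.5 uM) added 1 h before LPS (250 ng/mL) and ATP (1.25 mM) stimulation; lower signal means less secretion.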
HT1080-NT tox = kills 2HG-producing HT-1080-NT fibrosarcoma cells. Potency, µM (doses to about 46.1 µM), for inactives: top-dose activity, negative = less viability, most hits filed as cytotoxic. hit rate 1.6% among 360,000. HT-1080-NT fibrosarcoma viability, CellTiter-Glo ATP luminescence, 48 h;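 note: NT is the 2HG producing partner of a matched IDH1 knockdown line; potency is the fitted concentration of half-maximal effect; 0% = DMSO-treated cells and -100% = media-only wells without cells; nearly all actives have a fitted effect of over 55% in size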
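Read-out is CellTiter-Glo luminescence after 10 minutes at room temperature, following 48 hours' compound treatment of HT-1080-NT cells (750 cells/well, RPMI, 5% FBS, 37 degrees C).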
TDP1 cell CPT = growth inhibition of DT40 Tdp1-/-;hTDP1 cells with camptothecin (screen for TDP1 inhibitors); chicken DT40 Tdp1-/-;hTDP1 cells + 20 nM CPT, ATP luminescence, 48 h; Potency, µM (doses to about 46.2 µM), for inactives: top-dose activity change, negative = growth inhibition, usual class: inhibitors; hit rate 12% among 420,000; AID 686979; note: potency is the fitted concentration of half-maximal effect; nearly all actives have a fitted effect of over 55% in size
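Chicken DT40 Tdp1-/- cells stably complemented with human TDP1 were seeded at 400 cells/well in medium containing 20 nM camptothecin, exposed to pin-transferred compounds, and grown at 37 °C for at least 48 hr. Viability was read as ATP luminescence.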
DT40 TDP1 no CPT = qHTS for Inhibitors of human tyrosyl-DNA phosphodiesterase 1 (TDP1): qHTS in cells in absence of CPT | DT40 Tdp1-/- hTDP1 cells, no CPT, ATP luminescence, 48 h | Potency, µM (doses to about 46.2 µM), for inactives: top-dose activity change, negative = growth inhibition, usual class: inhibitors | hit rate 15% among 420,000; note: potency is the fitted concentration of half-maximal effect; nearly all actives have a fitted effect of over 55% in size
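Seeded 400 DT40-hTDP1 cells/well (vehicle DMSO, no 20 nM CPT); pinned compounds; ≥48 hr at 37 °C; CellTiter-Glo luminescence as viability measure.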
HT1080 IDH1KD tx = toxicity to HT-1080 IDH1 knockdown cells (counter line). HT-1080 IDH1 knockdown viability, ATP luminescence, 48 h. Potency, µM (doses to about 46.1 µM), for the others: at the highest dose activity, negative = toxicity, hits mostly cytotoxic. hit rate 2% among 360,000. AID 686971;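 note: potency is the fitted concentration of half-maximal effect; 0% = DMSO wells and -100% = cell-free medium wells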
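Knockdown cells (IDH1KD HT-1080) received compounds 2 h after plating at 750 cells/well and were kept 48 h at 37 °C in 5% FBS RPMI. A CellTiter-Glo luminescence read gave % activity for curve fitting.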
ELG1 repair inh = inhibitors of ELG1-dependent DNA repair in HEK293T cells. HEK293T ELG1-luciferase reporter, luminescence, 16 h; DNA damage induced by 5-fluorouridine. Potency, µM (top dose mostly 46.1 µM), without a hit: at the highest dose activity change, negative = inhibition, actives largely listed as inhibitors. hit rate 2.3% among 330,000. AID 504467; note: potency is the fitted concentration of half-maximal effect; nearly all actives have a fitted effect of over 55% in size
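Quantitative HTS, concentration-response format. 2,000 cells/well co-treated with 5-fluorouridine and compound, 16 hr in 5% CO2 at 37 °C; ONE-Glo luminescence read after 30 min.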
* marks the source's active call; other numbers are inactive results; ? = inconclusive; . = not tested or not shown. Compounds with a hit are over-represented: about 19% of the library has one in this group of screens. Unless noted, calls come from the whole dose curve; as a rule, active = well fitted curve in the direction sought with a large enough effect; inconclusive = small, poorly fitted or top-dose-only effect, or another doubt; inactive = no such curve, though single readings can be large; an effect the other way counts as inactive or inconclusive. Unless noted, % is set by controls: 0 for no effect and ±100 for the full control effect.

SMILES	IL-1B inflam inh	HT1080-NT tox	TDP1 cell CPT	DT40 TDP1 no CPT	HT1080 IDH1KD tx	ELG1 repair inh
O=c1[nH]nc(SCc2cc(Cl)ccc2Cl)c(=O)[nH]1	19.2	1.2%	?	-8.6%	-1.2%	?
Cc1cc(C)c(Cn2c(=O)n(CCCC(=O)NCc3ccco3)c(=O)c3ccccc32)c(C)c1	0.0	12.6%	?	18.4µM*	10.6%	.
COc1cccc(N2CCN(S(=O)(=O)c3ccc4c(c3)NC(=O)C(C)C(=O)N4)CC2)c1 (stereo not given)	62.5	0.6%	-26.4%	9.1%	-2.4%	8.5%
CCOc1cc(/C=N/Nc2nnc(C)n2N)ccc1O	0.0	?	?	-7.4%	23.1µM*	4.9%
O=C(Nc1ccc(F)cc1)C1CCCCC1	-5.5	3.5%	-7.4%	-10.8%	12.2%	?
c1cc2c(cc1C1=Nn3c(nnc3C3CCCCC3)SC1)OCO2	0.0	0.0%	18.4µM*	13µM*	-13.8%	?
COc1ccccc1CNC(=O)CCc1ccccc1	4.9	4.1%	?	18.4µM*	4.2%	-3.0%
O=C(Cn1ncc2c(Cl)cccc21)NCc1cccc(Cl)c1	.	.	-23.4%	-17.9%	.	.
C#Cc1ccc([C@H]2C=C(C(=O)NCc3ccccc3)O[C@@H](OCC)[C@@H]2CCCO)cc1	?	-21.5%	?	?	-12.8%	?
O=C(Cc1ccc([N+](=O)[O-])cc1)Nc1cc(C(F)(F)F)cc(C(F)(F)F)c1	.	-27.3%	4.11µM*	6.51µM*	?	?
Cc1nc2[nH]c(=O)n(O)c(=O)c2s1	18.3	-11.0%	?	25.9µM*	10.6%	.
CCc1nnc(NC(=O)CSc2nnc(C3CC3)n2C)s1	4.8	-2.5%	-0.4%	-16.2%	1.2%	16.9%
O=C(c1c[nH]c(C(=O)C(Cl)(Cl)Cl)c1)c1ccc(F)cc1F	0.0	-1.5%	?	13µM*	-1.2%	0.3%
Cc1cc(C)nc(NNC2=CC(=[N+]3CCCCC3)CC(C)(C)C2)n1	1.0	11.7%	-24.6%	14.6µM*	26.1%	-3.0%
Cc1ccc(C(=O)/C=C/c2cn(CC(O)CN3CCOCC3)c3ccccc23)cc1 (stereo not given)	-82.0*	?	?	?	?	-23.5%
COc1ccc(OCC(O)CN2CCCCC2)cc1 (stereo not given)	13.6	9.4%	-0.7%	3.9%	14.9%	12.1%
CCN(C[C@H]1N[C@@](C)(C(=O)OC)[C@H]2C(=O)N(C)C(=O)[C@@H]12)C(=O)Nc1ccc(C(F)(F)F)cc1	0.4	7.0%	-1.5%	-4.9%	-2.0%	17.7%
CCCN1C(=O)c2[nH]nc(-c3ccc(OC)cc3)c2C1c1ccccn1 (stereo not given)	.	.	?	25.9µM*	.	.
COc1ccc(NC(=O)N(Cc2ccc(C)cc2)Cc2ccccn2)c(OC)c1	14.5	-1.6%	25.9µM*	?	-8.7%	.
CC(=O)OC[C@@H]1CN(Cc2ccccc2)C[C@H](n2cnc3c(N4CCOCC4)ncnc32)O1	11.3	0.7%	?	-21.9%	-4.6%	.
CCOC(=O)c1cnc(-n2nc(C)cc2C)nc1Nc1ccc(C)cc1	0.0	7.2%	4.61µM*	5.17µM*	1.5%	?
COc1cc(C(=O)O/N=C2/C=C(C)C(=O)C=C2C)cc(OC)c1OC	17.5	5.6%	8.2µM*	2.06µM*	21.2%	11.6%
CC(=O)Nc1cccc(Nc2cnccn2)c1	8.5	16.2%	-0.7%	0.2%	11.4%	.
Cc1cccc(C(C(=O)NC2CCCCC2)N(Cc2cccnc2)C(=O)c2csnn2)c1 (stereo not given)	24.6	?	-3.0%	-22.1%	-1.6%	7.4%
COc1ccc(OC)c(NC(=O)c2ccc3c(c2)OCO3)c1	0.0	11.7%	-15.9%	0.3%	8.7%	?
SMILES	IL-1B inflam inh	HT1080-NT tox	TDP1 cell CPT	DT40 TDP1 no CPT	HT1080 IDH1KD tx	ELG1 repair inh
COc1ccccc1C(=O)NC1CCN(C(=O)Nc2ccc(F)cc2)CC1	8.0	21.4%	-2.6%	1.1%	6.8%	-0.6%
COc1ccc2c(c1)CCc1c(C(=O)Nc3c(C)nn(Cc4ccc(Cl)cc4)c3C)noc1-2	.	.	20.6µM*	20.6µM*	.	.
Cc1cc(C=O)c(C)n1-c1ccc(N2CCCCC2)c([N+](=O)[O-])c1	?	-21.5%	8.2µM*	20.6µM*	-22.5%	-3.0%
O=C(NC1CCCCC1)C(c1ccnc2ccccc12)N1CCOCC1 (stereo not given)	0.0	3.2%	-27.4%	-15.7%	3.5%	.
CCOc1ccc(C(C)=O)cc1COc1ccc(-n2cnnn2)cc1	-57.1*	-0.9%	-23.2%	?	-1.9%	?
COc1ccc(C(CNC(=O)c2cccc(S(=O)(=O)N3CCCc4ccccc43)c2)N(C)C)cc1 (stereo not given)	-53.7*	-4.1%	?	?	?	.
CC1(C(=O)Nc2ccc3nc[nH]c3c2)CCN1C(=O)Cc1ccc(-c2ccccc2)cc1 (stereo not given)	23.8	-16.4%	?	16.4µM*	-25.9%	.
O=C(O)c1ccc2c(c1)N(Cc1ccccc1F)C(=O)c1ccccc1S2=O (stereo not given)	34.2	0.9%	-3.5%	-7.7%	-1.1%	6.6%
COc1ccc(S(=O)(=O)N2CCCCCC2)cc1C(=O)N1CCN(c2ccc(F)cc2)CC1	?	-2.7%	?	20.6µM*	-0.2%	.
Cc1ccc(CN2CCSc3ccc(C(=O)NC4CCN(Cc5ccccc5)CC4)cc32)cc1	-81.8*	-0.8%	7.31µM*	8.2µM*	-1.1%	-11.5%
COc1ccc(C2c3ccc(O)cc3Oc3ncn(Cc4ccco4)c(=N)c32)cc1 (stereo not given)	?	-5.5%	11.6µM*	20.6µM*	-1.6%	-18.4%
COc1ccc(C(NC(=O)C2CCN(CCCOc3ccccc3)CC2)c2cccs2)cc1 (stereo not given)	-56.4*	?	?	?	?	.
COc1ccc(-c2nnc(SCC(=O)NC3CCCC3)nc2-c2ccc(OC)c(OC)c2)cc1OC	.	.	18.4µM*	20.6µM*	.	.
